Bioassay records deposited in PubChem by several laboratories.
NALP3 yeast inh: NALP3 inflammasome inhibitors in reconstituted yeast, primary screen, luminescence, uHTS. Yeast reconstituted NLRP3/ASC/caspase-1, beta-gal luminescence, 24 h. inhibition, % at 10 µM. actives 0.39% (n = 330,000);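 active means inhibition of 50% or more; inactive means inhibition below 50%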
tim23-1 inh: growth inhibitors of tim23-1 mutant yeast, primary screen, luminescence, uHTS; S. cerevisiae tim23-1 growth, BacTiter-Glo luminescence, 24 h; inhibition, % at 20 µM; actives 1.3% (n = 330,000); AID 463212, 2010;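 active means growth inhibition of the mutant yeast at or above 50%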;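 further: temperature-sensitive mutant grown at 25 °C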
tim10-1 inh: growth inhibitors of tim10-1 mutant yeast, primary screen, luminescence, uHTS. S. cerevisiae tim10-1 ts strain growth, BacTiter-Glo, 24 h. inhibition, % at 20 µM. actives 2.2% (n = 330,000);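 active means inhibition of at least 40%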;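 further: mutant grown at 25 °C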
TIM10 inh: growth inhibitors of isogenic TIM10 control yeast, primary screen, counter-screen for tim10-1 yeast inhibitor project, luminescence, uHTS. S. cerevisiae TIM10 strain growth, BacTiter-Glo luminescence, 24 h. inhibition, % at 10 µM. actives 1.4% (n = 330,000). AID 463195, 2010;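 active means inhibition of 40% or more at the single tested concentration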;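 further: wild-type TIM10 isogenic control strain grown at permissive 25 °C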
PfHsp90 set2: growth inhibition of PfHsp90-expressing yeast, primary screen, antimalarial PfHsp90 inhibitor project, S. cerevisiae, BacTiter-Glo luminescence, single point, set 2. BacTiter-Glo ATP, 48 h; yeast lacking PDR1 and PDR3 efflux regulators. inhibition, % at 9.4 µM. actives 0.32% (n = 310,000). AID 504621, 2011;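 active means every replicate shows inhibition above about 80%, whatever the replicate mean, limit read from the data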
NALP3 confirm: NALP3 inhibitors retested in yeast, confirmation, luminescence, single concentration | shares compounds with NALP3 yeast inh | yeast expressing human NALP3 | inhibition, % at 10 µM | actives 81% (n = 1,300) | AID 435006, 2010; in the data active means inhibition above about 48%
Casp1-ASC yeast: CASP1-PYCARD signaling inhibition in yeast, confirmatory test, counterassay for NLRP3 inhibitor program, one-dose; actives 66% (n = 1,000); shares compounds with NALP3 yeast inh; yeast expressing Caspase-1-ASC, luminescence counter screen; inhibition, % at 10 µM
NALP3 retest: NALP3 inhibitors in yeast, repeat test, confirmation, luminescence, single concentration, retest | shares compounds with NALP3 yeast inh | yeast expressing human NALP3, luminescence read-out | inhibition, % at 10 µM | actives 53% (n = 1,000)
tim10-1 conf: growth inhibitors of tim10-1 mutant yeast, confirmation, single concentration, luminescence, S. cerevisiae. shares compounds with tim10-1 inh. S. cerevisiae tim10-1 ts strain growth, BacTiter-Glo, 24 h. inhibition, % at 20 µM. actives 56% (n = 7,400);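 active means inhibition of yeast growth at or above a set limit in either of two repeat tests at 20 µM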;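 further: tim10-1 mutant grown at permissive 25 °C to find synthetic lethal compounds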
TIM10 conf: growth inhibitors of wild-type TIM10 yeast, confirmation, counter-screen for tim10-1 synthetic lethality project, single concentration, luminescence, S. cerevisiae. shares compounds with TIM10 inh. S. cerevisiae tim10 strain growth, BacTiter-Glo luminescence, 24 h. inhibition, % at 10 µM. actives 63% (n = 4,600). AID 463215, 2010;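 active means inhibition of yeast growth at or above a set limit in either of two replicates at 10 µM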; further: this counterscreen used the strain with wild-type TIM10
tim23-1 confirm: tim23-1 mutant yeast growth inhibitors, confirmation, luminescence, single concentration; shares compounds with tim23-1 inh; S. cerevisiae tim23-1 growth, BacTiter-Glo luminescence, 24 h; inhibition, % at 20 µM; actives 83% (n = 4,400); AID 463218, 2010;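 active means inhibition above about 39% in either of two replicate wells at 20 µM, limit read from the data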;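 further: temperature-sensitive tim23-1 mutant grown at 25 °C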
Each line names hits and unclear results; the compound was inactive in the other large screens (follow-up assays come after a bar, where shown). Most compounds without a hit are left out; they make up all but 3.7% or so of the library. Unless noted, no stated cut-off is given here; in the data, active means inhibition above about 50%; inactive means the rest.

O=[N+]([O-])c1ccc(NC(=S)NCCc2ccc(Cl)cc2)cc1	NALP3 yeast inh 69, tim23-1 inh 65, tim10-1 inh 65, TIM10 inh 72, PfHsp90 set2 108 | NALP3 confirm 68 | Casp1-ASC yeast 93 | NALP3 retest 94 | tim10-1 conf 73 | TIM10 conf 85 | tim23-1 confirm 68
Cc1ccc(N(C(=O)c2cccs2)C2C=CS(=O)(=O)C2)cc1 (stereo not given)	none
O=C1Nc2ccccc2/C1=C/c1ccccc1Cl	NALP3 yeast inh 55, tim23-1 inh 53 | NALP3 confirm 69 | Casp1-ASC yeast inactive | NALP3 retest inactive | tim23-1 confirm 46
CC(C)Oc1ccc(C(=O)/C=C2/C(=O)Nc3ccccc32)cc1	NALP3 yeast inh 65, tim23-1 inh 88, tim10-1 inh 69, TIM10 inh 76, PfHsp90 set2 107 | NALP3 confirm 76 | Casp1-ASC yeast 86 | NALP3 retest 64 | tim10-1 conf 76 | TIM10 conf 69 | tim23-1 confirm 85
Cc1ccc2nc(N/N=C\c3ccc([N+](=O)[O-])o3)nc(-c3ccccc3)c2c1	NALP3 yeast inh 56.9, tim23-1 inh 67.2 | NALP3 confirm inactive | Casp1-ASC yeast inactive | NALP3 retest inactive | tim23-1 confirm inactive
Cn1nnc(NC(=S)NC(=O)c2cccc3ccccc23)n1	NALP3 yeast inh 55.5, tim23-1 inh 56.6, tim10-1 inh 52.8 | NALP3 confirm 63.5 | Casp1-ASC yeast 71.3 | NALP3 retest 54.7 | tim10-1 conf inactive | tim23-1 confirm inactive
O=c1c2ccccc2nc2c3ccccc3cnn12	NALP3 yeast inh 56, tim23-1 inh 55 | NALP3 confirm 63 | Casp1-ASC yeast 55 | NALP3 retest 66 | tim23-1 confirm 64
O=c1c2ccc(Cl)cc2nc(-c2cccc(C(F)(F)F)c2)n1O	NALP3 yeast inh 52, tim23-1 inh 56 | NALP3 confirm 63 | Casp1-ASC yeast inactive | NALP3 retest 52 | tim23-1 confirm 48
CC(=O)c1ccc(NC(=S)N2CCN(c3cccc(Cl)c3)CC2)cc1	none
CCOc1ccc(OCC)c(NC(=O)CCCN2C(=S)NC(C)(C)CC2C)c1 (stereo not given)	none
Oc1ccc(N=Nc2ccc(Br)cc2)c(O)c1	NALP3 yeast inh 58, tim23-1 inh 68, TIM10 inh 48 | NALP3 confirm 73 | Casp1-ASC yeast inactive | NALP3 retest inactive | TIM10 conf 64 | tim23-1 confirm inactive
CC(CN1CCC(n2nccc2NC(=O)CCCc2ccccc2)CC1)c1ccccc1 (stereo not given)	none
COc1ccc(-n2c(SCc3ccc([N+](=O)[O-])cc3)nnc2-c2ccc(C)cc2)cc1	none
CCOCC(=O)Nc1ccc2c(c1)N(S(=O)(=O)c1cccs1)CCC2	none
CSCc1c(C(=O)OCC(=O)c2ccc[nH]2)oc2ccccc12	NALP3 yeast inh 51, tim23-1 inh 59, tim10-1 inh 51, TIM10 inh 67 (no result: PfHsp90 set2) | NALP3 confirm 68 | Casp1-ASC yeast 55 | NALP3 retest inactive | tim10-1 conf inactive | TIM10 conf 63 | tim23-1 confirm 74
c1ccc(-c2ncc(-c3ccn[nH]3)s2)cc1	NALP3 yeast inh 65.2, tim23-1 inh 55.9, TIM10 inh 48.5 | NALP3 confirm 84.3 | Casp1-ASC yeast 78.9 | NALP3 retest 63.5 | TIM10 conf inactive | tim23-1 confirm 67.8
Brc1ccc2ncnc(NCc3ccco3)c2c1	none
O=C(CNC(=O)c1cccs1)N/N=C/c1c[nH]c2ccccc12	none
O=C(CCC1CCCC1)Nc1nnc(-c2ccc3c(c2)OCO3)s1	none
Nc1nc2sc3c(c2c(=O)s1)CCCC3	NALP3 yeast inh 71, tim23-1 inh 73, tim10-1 inh 54, TIM10 inh 44 | NALP3 confirm 83 | Casp1-ASC yeast 70 | NALP3 retest 80 | tim10-1 conf inactive | TIM10 conf 33 | tim23-1 confirm 52
COc1ccccc1CN1CC(C(=O)NCCCc2ccc(F)cc2)CCC1=O (stereo not given)	none
Nc1ccc2nc(-c3ccccc3)[nH]c2c1	none
Cc1ccc(C(C[N+](=O)[O-])c2c(N)n(C)c(=O)n(C)c2=O)cc1 (stereo not given)	NALP3 yeast inh 70.2, tim23-1 inh 53.7, PfHsp90 set2 108.2 | NALP3 confirm 63.6 | Casp1-ASC yeast 78.2 | NALP3 retest 52.7 | tim23-1 confirm 63.7
CC(C)(C)NC(=O)CN(CC1CCCO1)C(=O)CNS(=O)(=O)c1ccc(F)cc1 (stereo not given)	none
COc1ccc(-c2cc(=O)c3ccccc3s2)cc1	NALP3 yeast inh 66, tim23-1 inh 52, TIM10 inh 42 | NALP3 confirm 66 | Casp1-ASC yeast 54 | NALP3 retest 66 | TIM10 conf 44 | tim23-1 confirm 54
Cc1nn(C)c(C)c1CNC(=O)Nc1cccc(Cl)c1C	none
COC(=O)c1ccc2c(c1O)C(=O)c1ccccc1C2=O	NALP3 yeast inh 54, tim23-1 inh 77, tim10-1 inh 80, TIM10 inh 91 | NALP3 confirm 61 | Casp1-ASC yeast 61 | NALP3 retest 52 | tim10-1 conf 75 | TIM10 conf 91 | tim23-1 confirm 82
COc1ccc(S(=O)(=O)NC2CCCC2)cc1Cl	none
CCCCOc1cccc(/C=C(\C#N)C(=O)NC2CC2)c1	NALP3 yeast inh 51, tim23-1 inh 89, tim10-1 inh 88 | NALP3 confirm 54 | Casp1-ASC yeast inactive | NALP3 retest inactive | tim10-1 conf 83 | tim23-1 confirm 85
